The target of the assay is T1, GST-Dm-Relish (Drosophila melanogaster, UniProt Q94527 99-473).
T1 sequence: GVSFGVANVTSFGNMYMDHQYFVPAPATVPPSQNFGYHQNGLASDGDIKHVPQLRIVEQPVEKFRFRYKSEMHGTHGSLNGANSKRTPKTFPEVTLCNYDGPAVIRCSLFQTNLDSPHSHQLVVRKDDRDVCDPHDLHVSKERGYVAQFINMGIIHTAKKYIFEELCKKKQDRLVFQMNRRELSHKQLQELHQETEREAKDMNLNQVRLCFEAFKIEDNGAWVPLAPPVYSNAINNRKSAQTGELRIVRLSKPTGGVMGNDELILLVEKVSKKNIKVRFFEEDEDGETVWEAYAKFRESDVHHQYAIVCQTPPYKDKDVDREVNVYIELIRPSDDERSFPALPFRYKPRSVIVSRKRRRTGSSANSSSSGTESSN
Description: protein-binding microarray (PBM); PBM: ~300 nM protein, 6 mM HEPES pH 7.8, 80 mM KCl, 0.5 mM EDTA, 0.5 mM EGTA, 6% glycerol, 35 ng/ul poly-dIdC, 1% milk, 1 h, room temperature; Ap Aiptasia and Nv Nematostella (sea anemones) / Co Capsaspora / Aq Amphimedon (sponge) / Dm Drosophila / Hu human; RHD is the Rel homology domain; high values mean tight binding. The following applies: dsDNA, one strand shown.
Sequence “CCGATTAACATCAGGCAAATCCCTGATGTTAATCGGGTCTTGATTCGCTTGACGCTGCTG” returned a binding signal of 1.36 z-score. With “CCGATTAACATCAGGAAAATACCTGATGTTAATCGGGTCTTGATTCGCTTGACGCTGCTG”, the binding signal was 4.66 z-score. “CCGATTAACATCAGGGACCTCCCTGATGTTAATCGGGTCTTGATTCGCTTGACGCTGCTG” yielded a binding signal of 6.16 z-score. The sequence “CCGATTAACATCAGGGAAGCCCATGATGTTAATCGGGTCTTGATTCGCTTGACGCTGCTG” had a binding signal of 8.29 z-score.

In turn, “CCGATTAACATCAAGAAATTACCTGATGTTAATCGGGTCTTGATTCGCTTGACGCTGCTG” registered a binding signal of 3.19 z-score.

Turning to “CCGATTAACATCAGGAACGCCCCTGATGTTAATCGGGTCTTGATTCGCTTGACGCTGCTG”, the binding signal turned out to be 2.09 z-score. In turn, “CCGATTAACATCAAGGGCATTCCTGATGTTAATCGGGTCTTGATTCGCTTGACGCTGCTG” registered a binding signal of 2.4 z-score. On to “CCGATTAACATCAGGAAATGCCCTGATGTTAATCGGGTCTTGATTCGCTTGACGCTGCTG”, for which the binding signal came to 1.68 z-score. As for “CCGATTAACATCACGGAAGTCCCTGATGTTAATCGGGTCTTGATTCGCTTGACGCTGCTG”, the binding signal is 6.53 z-score. With “CCGATTAACATCAGGTAATCACCTGATGTTAATCGGGTCTTGATTCGCTTGACGCTGCTG”, the binding signal turned out to be 5.6 z-score. With “CCGATTAACATCAGGACAGTCCCTGATGTTAATCGGGTCTTGATTCGCTTGACGCTGCTG”, the binding signal stood at 3.04 z-score.

“CCGATTAACATCAAGGAAAACCCTGATGTTAATCGGGTCTTGATTCGCTTGACGCTGCTG” gave a binding signal of 4.56 z-score.

As to “CCGATTAACATCAGGGATTCCACTGATGTTAATCGGGTCTTGATTCGCTTGACGCTGCTG”, the binding signal turned out to be 6.88 z-score.

On to “CCGATTAACATCAGGGATTTACCTGATGTTAATCGGGTCTTGATTCGCTTGACGCTGCTG”, for which the binding signal turned out to be 9.23 z-score. Sequence “CCGATTAACATCAAGGAATTACCTGATGTTAATCGGGTCTTGATTCGCTTGACGCTGCTG” came in with a binding signal of 5.14 z-score. The sequence “CCGATTAACATCAGGGTTTTCCATGATGTTAATCGGGTCTTGATTCGCTTGACGCTGCTG” gave a binding signal of 5.27 z-score.

For the sequence “CCGATTAACATCAGGGCAAACCCTGATGTTAATCGGGTCTTGATTCGCTTGACGCTGCTG”, the binding signal was 1.14 z-score.

The sequence “CCGATTAACATCAGGAGATACCCTGATGTTAATCGGGTCTTGATTCGCTTGACGCTGCTG” returned a binding signal of 3.18 z-score.

As to “CCGATTAACATCAAAATTCCACCTGATGTTAATCGGGTCTTGATTCGCTTGACGCTGCTG”, the binding signal came to 1.96 z-score. “CCGATTAACATCAGGAAAAACCCTGATGTTAATCGGGTCTTGATTCGCTTGACGCTGCTG” showed a binding signal of 6.52 z-score. To “CCGATTAACATCAGGCAAGTCCCTGATGTTAATCGGGTCTTGATTCGCTTGACGCTGCTG” belongs 2.41 z-score; to “CCGATTAACATCAGGGAAGCACCTGATGTTAATCGGGTCTTGATTCGCTTGACGCTGCTG”, 9.38 z-score; to “CCGATTAACATCAGGACTTTACCTGATGTTAATCGGGTCTTGATTCGCTTGACGCTGCTG”, 5.92 z-score.

“CCGATTAACATCAGGATATACCCTGATGTTAATCGGGTCTTGATTCGCTTGACGCTGCTG” displayed a binding signal of 2.67 z-score.

In turn, “CCGATTAACATCAGGAAGACCCCTGATGTTAATCGGGTCTTGATTCGCTTGACGCTGCTG” came in with a binding signal of 3.8 z-score. “CCGATTAACATCAAGGGCTTCCCTGATGTTAATCGGGTCTTGATTCGCTTGACGCTGCTG” came in with a binding signal of 7.18 z-score. “CCGATTAACATCAGGTACTTCCATGATGTTAATCGGGTCTTGATTCGCTTGACGCTGCTG”: the binding signal is 5.93 z-score. As to “CCGATTAACATCAACAAAGTCCCTGATGTTAATCGGGTCTTGATTCGCTTGACGCTGCTG”, the binding signal is 5.26 z-score. To “CCGATTAACATCAGAAATTTACCTGATGTTAATCGGGTCTTGATTCGCTTGACGCTGCTG” belongs 2.77 z-score; to “CCGATTAACATCAGGGCATTACCTGATGTTAATCGGGTCTTGATTCGCTTGACGCTGCTG”, 3.33 z-score. For “CCGATTAACATCAAGGGAAGCCCTGATGTTAATCGGGTCTTGATTCGCTTGACGCTGCTG”, the binding signal is 7.5 z-score. In turn, “CCGATTAACATCAGGAATCACCCTGATGTTAATCGGGTCTTGATTCGCTTGACGCTGCTG” had a binding signal of 7.17 z-score.

“CCGATTAACATCAAAAAATACCATGATGTTAATCGGGTCTTGATTCGCTTGACGCTGCTG” displayed a binding signal of 4.53 z-score.

Regarding “CCGATTAACATCAAGGGGGTCCCTGATGTTAATCGGGTCTTGATTCGCTTGACGCTGCTG”, the binding signal stood at 7.16 z-score.

In the case of “CCGATTAACATCAGGGAGTTCCATGATGTTAATCGGGTCTTGATTCGCTTGACGCTGCTG”, the binding signal was 4.43 z-score. For “CCGATTAACATCATGAAGACCCCTGATGTTAATCGGGTCTTGATTCGCTTGACGCTGCTG”, the binding signal was determined as 1.35 z-score. The sequence “CCGATTAACATCAGGGACCGCCCTGATGTTAATCGGGTCTTGATTCGCTTGACGCTGCTG” had a binding signal of 1.91 z-score.

Source of the values: article PMC5700166.
